The source made the active and inactive calls.
Columns and labels:
[1] = test system: PRMT1 (protein arginine N-methyltransferase 1); test: PRMT1 binders on small-molecule microarrays, primary screen, biochemical, small-molecule microarray, 635 nm fluorescence (AID 1088); conditions: small-molecule microarray binding, higher = more signal;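 also: binding of Prmt1 protein to compounds spotted on small-molecule microarray slides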
[2] = yeast growth modulation, basal conditions, primary screen, YJM789 clinical isolate, OD600, 24 h (AID 1089);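 also: growth of clinical yeast isolate S. cerevisiae YJM 789 seeded 1000 cells per well; test concentration not given here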; conditions: S. cerevisiae YJM789 growth, higher = more signal, called active from +8 up or from −8 down
[3] = fission yeast growth modulation, primary screen, strain 972, OD600, 24 h, no modulator (AID 1090);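 also: basal condition with compound alone and no growth modifier present; test concentration not given here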; conditions: S. pombe 972 growth, higher = more signal, called active from +8 up or from −8 down
[4] = S. cerevisiae growth modulation with rapamycin, primary screen, strain BY4716, OD600, 96 h (AID 1091); conditions: higher = more signal, called active from +8 up or from −8 down; also: test concentration not given here
[5] = biological target: Torsin-1A-interacting protein 2 (Homo sapiens) (UniProt Q8NFQ8); test: LULL1 binders on small-molecule microarray, primary screen, cell lysate, human LULL1 lysate, 635/667 nm fluorescence (AID 1092); conditions: hLULL1 lysate binding, 635 nm fluorescence, higher = more signal;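 also: probe is lysate of COS7 cells overexpressing human LULL1; score merges per-feature 667 nm fluorescence with signal-to-noise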
Sequence of Torsin-1A-interacting protein 2 (Homo sapiens) (Q8NFQ8 whole entry, looked up): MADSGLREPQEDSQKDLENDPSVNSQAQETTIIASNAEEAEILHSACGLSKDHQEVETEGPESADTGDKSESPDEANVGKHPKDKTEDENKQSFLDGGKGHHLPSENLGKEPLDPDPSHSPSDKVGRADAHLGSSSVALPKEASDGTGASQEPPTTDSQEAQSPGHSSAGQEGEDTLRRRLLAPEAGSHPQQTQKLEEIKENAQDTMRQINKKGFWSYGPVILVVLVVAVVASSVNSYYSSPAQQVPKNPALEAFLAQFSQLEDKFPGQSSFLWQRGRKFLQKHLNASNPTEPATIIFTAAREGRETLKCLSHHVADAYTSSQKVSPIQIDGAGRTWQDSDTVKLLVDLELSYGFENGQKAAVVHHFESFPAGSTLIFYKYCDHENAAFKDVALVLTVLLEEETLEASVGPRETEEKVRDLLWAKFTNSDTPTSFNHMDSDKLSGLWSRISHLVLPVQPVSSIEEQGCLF

[6] = E. coli growth modulation, two-sided OD650, primary screen, E. coli filamentation project, strain DRC41, 24 h (AID 1093); conditions: OD650, 24 h, higher = more signal, called active from +8 up or from −8 down;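 also: MC1000 strain lacking acrAB efflux and sulA so SOS filamentation is blocked; test concentration not given here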
[7] = small-molecule microarray binders of probe aLefty2, primary screen, biochemical, biotinylated probe, 635/667 nm fluorescence (AID 1094); conditions: higher = more signal;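 also: score merges spot fluorescence near 667 nm with spot signal-to-noise ratio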
[8] = test system: Noggin (protein binding on small-molecule microarray); test: Noggin binders on small-molecule microarray, primary screen, biochemical, 635/667 nm fluorescence (AID 1095); conditions: 635 nm fluorescence, higher = more signal;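 also: score merges 667 nm feature fluorescence with signal to noise over triplicate slides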
[9] = biological target: Neurogenic locus notch homolog protein 3 (Homo sapiens) (UniProt Q9UM47); test: NOTCH3 binders on small-molecule microarray, primary screen, biochemical, 635/667 nm fluorescence (AID 1096); conditions: NOTCH3 binding, 635 nm fluorescence, higher = more signal
Sequence of Neurogenic locus notch homolog protein 3 (Homo sapiens) (Q9UM47 whole entry, looked up): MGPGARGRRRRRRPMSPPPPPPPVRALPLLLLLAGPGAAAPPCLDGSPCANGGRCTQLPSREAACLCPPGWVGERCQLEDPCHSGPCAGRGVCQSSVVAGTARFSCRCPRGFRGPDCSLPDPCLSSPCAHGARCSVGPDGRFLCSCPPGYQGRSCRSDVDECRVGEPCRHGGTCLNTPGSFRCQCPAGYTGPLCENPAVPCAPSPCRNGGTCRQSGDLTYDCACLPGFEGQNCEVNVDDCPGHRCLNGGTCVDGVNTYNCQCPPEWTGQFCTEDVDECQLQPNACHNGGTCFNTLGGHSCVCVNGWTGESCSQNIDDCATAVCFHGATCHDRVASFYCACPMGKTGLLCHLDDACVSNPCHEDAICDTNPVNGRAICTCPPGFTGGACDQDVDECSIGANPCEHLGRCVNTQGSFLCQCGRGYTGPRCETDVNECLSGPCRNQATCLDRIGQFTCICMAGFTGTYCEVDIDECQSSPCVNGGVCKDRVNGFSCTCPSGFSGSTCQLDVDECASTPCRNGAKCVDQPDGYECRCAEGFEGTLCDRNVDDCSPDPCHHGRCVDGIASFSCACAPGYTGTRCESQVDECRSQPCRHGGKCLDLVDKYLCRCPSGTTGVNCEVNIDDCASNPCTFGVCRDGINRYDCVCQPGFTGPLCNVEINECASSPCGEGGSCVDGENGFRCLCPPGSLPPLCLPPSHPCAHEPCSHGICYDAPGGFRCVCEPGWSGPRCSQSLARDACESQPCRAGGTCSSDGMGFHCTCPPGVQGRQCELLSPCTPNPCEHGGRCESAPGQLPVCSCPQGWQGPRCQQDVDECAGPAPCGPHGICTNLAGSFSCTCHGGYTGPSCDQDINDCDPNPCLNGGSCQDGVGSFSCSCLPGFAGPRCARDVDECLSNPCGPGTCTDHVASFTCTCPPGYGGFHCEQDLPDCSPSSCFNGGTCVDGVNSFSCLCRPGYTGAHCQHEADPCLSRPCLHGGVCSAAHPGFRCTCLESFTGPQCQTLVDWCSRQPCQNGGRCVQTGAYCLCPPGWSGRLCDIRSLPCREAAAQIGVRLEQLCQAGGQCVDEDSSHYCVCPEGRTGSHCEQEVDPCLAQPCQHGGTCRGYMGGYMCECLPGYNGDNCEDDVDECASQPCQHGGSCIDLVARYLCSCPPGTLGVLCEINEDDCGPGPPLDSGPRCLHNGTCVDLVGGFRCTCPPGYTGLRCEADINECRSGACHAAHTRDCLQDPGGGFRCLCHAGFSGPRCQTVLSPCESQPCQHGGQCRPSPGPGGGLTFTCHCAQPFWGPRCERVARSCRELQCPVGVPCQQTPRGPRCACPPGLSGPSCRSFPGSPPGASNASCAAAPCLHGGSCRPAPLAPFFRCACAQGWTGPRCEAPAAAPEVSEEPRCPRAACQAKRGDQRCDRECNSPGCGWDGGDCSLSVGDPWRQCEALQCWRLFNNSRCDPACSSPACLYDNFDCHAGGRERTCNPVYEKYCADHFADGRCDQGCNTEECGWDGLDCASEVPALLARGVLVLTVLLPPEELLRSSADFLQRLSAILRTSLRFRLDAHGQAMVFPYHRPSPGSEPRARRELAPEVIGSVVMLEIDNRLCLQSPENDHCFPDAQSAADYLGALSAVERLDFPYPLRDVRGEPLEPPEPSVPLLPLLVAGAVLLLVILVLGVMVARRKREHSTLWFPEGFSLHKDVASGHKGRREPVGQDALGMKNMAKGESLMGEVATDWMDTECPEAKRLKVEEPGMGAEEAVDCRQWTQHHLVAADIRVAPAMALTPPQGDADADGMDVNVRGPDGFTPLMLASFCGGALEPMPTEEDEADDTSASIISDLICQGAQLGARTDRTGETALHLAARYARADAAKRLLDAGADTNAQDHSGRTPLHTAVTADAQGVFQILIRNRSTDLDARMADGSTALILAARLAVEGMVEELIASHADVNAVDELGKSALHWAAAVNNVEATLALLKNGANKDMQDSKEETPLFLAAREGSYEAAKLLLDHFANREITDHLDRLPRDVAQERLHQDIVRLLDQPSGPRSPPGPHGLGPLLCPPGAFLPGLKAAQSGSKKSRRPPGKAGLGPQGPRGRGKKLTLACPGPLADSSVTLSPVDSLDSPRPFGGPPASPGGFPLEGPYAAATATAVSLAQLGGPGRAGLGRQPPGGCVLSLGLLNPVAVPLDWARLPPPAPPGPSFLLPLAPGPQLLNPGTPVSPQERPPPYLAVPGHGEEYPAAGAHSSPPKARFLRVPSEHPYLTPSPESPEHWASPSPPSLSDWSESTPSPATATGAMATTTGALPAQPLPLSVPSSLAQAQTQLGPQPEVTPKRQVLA

[10] = small-molecule microarray binders of probe aEGFR, primary screen, biochemical, biotinylated probe, 635/667 nm fluorescence (AID 1097); conditions: higher = more signal;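 also: probe is a biotinylated anti-EGFR antibody binding compounds printed on slides; score combines fluorescence near 667 nm and signal to noise of each spot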
[11] = test system: Plasmodium falciparum Sir2 (PF13_0152, Sir2A); test: pfSir2 binders on small-molecule microarrays, primary screen, biochemical, small-molecule microarray, 635 nm fluorescence (AID 1098); conditions: small-molecule microarray binding, fluorescence 635 nm; higher = more signal;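 also: score merges spot fluorescence intensity with its signal-to-noise ratio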
[12] = small-molecule microarray binders of probe aDKK1, primary screen, biochemical, biotinylated probe, 635/667 nm fluorescence (AID 1099); conditions: higher = more signal;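 also: score merges 667nm spot fluorescence with signal to noise across triplicate slides; reference of the scale not given here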
[13] = small-molecule microarray binders of probe aCHRDL2, primary screen, biochemical, biotinylated probe, 635/667 nm fluorescence (AID 1100); conditions: higher = more signal
[14] = splicing luciferase reporter signal modulators, primary screen, spliceosome inhibition project, cell-based, HEK293, splice +/- reporter (AID 1101); conditions: luminescence, 24 h, higher = more signal, called active from +8 up or from −8 down;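 also: HEK293 cells carrying a splicing-competent luciferase reporter gene; test concentration not given here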
[15] = biological target: Fibroblast growth factor 10 (Homo sapiens) (UniProt O15520); test: FGF10 binders on small-molecule microarrays, primary screen, biochemical, small-molecule microarray, 635 nm fluorescence (AID 1102); conditions: FGF10 binding, fluorescence 635 nm, higher = more signal
Sequence of Fibroblast growth factor 10 (Homo sapiens) (O15520 whole entry, looked up): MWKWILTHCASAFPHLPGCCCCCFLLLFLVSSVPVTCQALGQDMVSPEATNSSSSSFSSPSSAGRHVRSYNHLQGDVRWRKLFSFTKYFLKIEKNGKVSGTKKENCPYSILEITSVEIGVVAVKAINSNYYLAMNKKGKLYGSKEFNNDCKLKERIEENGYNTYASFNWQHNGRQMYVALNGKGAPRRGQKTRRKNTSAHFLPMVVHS

[16] = test system: glycogen synthase kinase-3 (GSK3A per assay name; protocol says GSK3B); test: GSK3 binders on small-molecule microarrays, primary screen, biochemical, small-molecule microarray, 635 nm fluorescence, GSK3A (AID 1103); conditions: small-molecule microarray binding, fluorescence 635 nm; higher = more signal; also: the record names both GSK3A and GSK3B
[17] = biological target: Epidermal growth factor receptor (Homo sapiens) (UniProt P00533); test: EGFR binders on small-molecule microarrays, primary screen, biochemical, small-molecule microarray, 635 nm fluorescence (AID 1104); conditions: EGFR binding, higher = more signal;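 also: score merges 667 nm emission intensity with spot signal to noise over triplicate slides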
Sequence of Epidermal growth factor receptor (Homo sapiens) (P00533 whole entry, looked up): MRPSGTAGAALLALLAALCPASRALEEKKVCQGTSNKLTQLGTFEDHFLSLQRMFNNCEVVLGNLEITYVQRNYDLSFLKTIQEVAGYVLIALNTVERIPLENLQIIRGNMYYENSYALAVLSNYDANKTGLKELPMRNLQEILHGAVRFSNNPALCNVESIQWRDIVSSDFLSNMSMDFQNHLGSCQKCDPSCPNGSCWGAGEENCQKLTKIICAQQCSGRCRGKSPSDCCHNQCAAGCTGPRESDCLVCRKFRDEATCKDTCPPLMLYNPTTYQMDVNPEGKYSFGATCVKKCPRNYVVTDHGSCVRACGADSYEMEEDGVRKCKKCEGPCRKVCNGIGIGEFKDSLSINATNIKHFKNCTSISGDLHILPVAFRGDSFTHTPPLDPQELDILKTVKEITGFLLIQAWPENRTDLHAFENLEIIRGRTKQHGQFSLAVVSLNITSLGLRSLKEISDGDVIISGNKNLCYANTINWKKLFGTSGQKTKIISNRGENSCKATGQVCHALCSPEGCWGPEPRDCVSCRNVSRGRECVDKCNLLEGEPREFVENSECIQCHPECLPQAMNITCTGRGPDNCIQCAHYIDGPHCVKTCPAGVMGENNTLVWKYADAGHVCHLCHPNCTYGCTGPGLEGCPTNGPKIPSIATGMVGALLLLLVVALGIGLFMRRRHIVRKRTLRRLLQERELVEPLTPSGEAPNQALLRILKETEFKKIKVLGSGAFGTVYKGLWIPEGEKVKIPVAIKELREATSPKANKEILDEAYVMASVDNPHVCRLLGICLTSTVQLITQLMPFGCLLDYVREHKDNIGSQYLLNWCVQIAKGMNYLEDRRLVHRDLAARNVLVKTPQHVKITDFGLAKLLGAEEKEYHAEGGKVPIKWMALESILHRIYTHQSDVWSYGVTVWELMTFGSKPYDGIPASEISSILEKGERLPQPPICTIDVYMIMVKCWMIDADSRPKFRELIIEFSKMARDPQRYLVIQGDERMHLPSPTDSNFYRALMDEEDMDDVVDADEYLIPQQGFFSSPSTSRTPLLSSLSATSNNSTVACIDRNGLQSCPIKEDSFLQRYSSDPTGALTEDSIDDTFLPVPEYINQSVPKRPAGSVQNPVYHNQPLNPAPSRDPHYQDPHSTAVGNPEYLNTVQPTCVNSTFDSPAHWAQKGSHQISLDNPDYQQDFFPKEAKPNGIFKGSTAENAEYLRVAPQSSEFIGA

[18] = biological target: Follistatin-related protein 3 (Homo sapiens) (UniProt O95633); test: FSTL3 binders on small-molecule microarrays, primary screen, biochemical, small-molecule microarray, 635 nm fluorescence (AID 1105); conditions: FSTL3 binding, higher = more signal;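 also: score merges emission near 667 nm and signal to noise per printed spot across three slides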
Sequence of Follistatin-related protein 3 (Homo sapiens) (O95633 whole entry, looked up): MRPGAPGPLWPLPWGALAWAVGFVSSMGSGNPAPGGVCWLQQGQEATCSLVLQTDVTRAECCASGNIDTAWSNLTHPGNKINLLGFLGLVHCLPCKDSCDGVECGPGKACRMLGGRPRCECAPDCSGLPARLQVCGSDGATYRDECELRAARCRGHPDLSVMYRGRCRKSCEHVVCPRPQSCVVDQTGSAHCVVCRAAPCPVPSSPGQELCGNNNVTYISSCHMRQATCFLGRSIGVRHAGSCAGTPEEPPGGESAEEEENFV

[19] = biological target: Dickkopf-related protein 1 (Homo sapiens) (UniProt O94907); test: DKK1 binders on small-molecule microarrays, primary screen, biochemical, small-molecule microarray, 635 nm fluorescence scan (AID 1106); conditions: DKK1 binding, higher = more signal;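 also: score merges emission near 667 nm with signal to noise over three replicate slides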
Sequence of Dickkopf-related protein 1 (Homo sapiens) (O94907 whole entry, looked up): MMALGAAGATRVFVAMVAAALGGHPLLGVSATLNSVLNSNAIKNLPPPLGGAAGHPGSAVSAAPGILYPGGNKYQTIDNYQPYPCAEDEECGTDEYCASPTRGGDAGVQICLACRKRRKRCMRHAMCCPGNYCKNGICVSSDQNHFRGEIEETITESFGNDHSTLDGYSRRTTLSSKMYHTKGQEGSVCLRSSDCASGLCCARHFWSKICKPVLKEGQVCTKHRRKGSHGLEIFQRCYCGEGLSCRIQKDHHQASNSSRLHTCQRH

[20] = test system: Inhibin beta A chain (activin A); test: INHBA (activin A) binders on microarrays, primary screen, biochemical, small-molecule microarray, 635 nm fluorescence scan (AID 1107); conditions: small-molecule microarray binding, higher = more signal;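 also: mouse activin A protein probed at 4.33 µg/mL on printed slides; score merges bound-protein fluorescence near 667 nm with spot signal-to-noise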

## CON=C[C@@H](NS(=O)(=O)c1ccc(C)cc1)[C@H](C)C=CCC(=O)OC
[1]
  composite z-score: -0.327
[2]
  z-score: 0.903 (inactive)
[3]
  z-score: 0.435 (inactive)
[4]
  z-score: 0.719 (inactive)
[5]
  composite z-score: -0.312
[6]
  z-score: 0.306 (inactive)
[7]
  composite z-score: -0.138
[8]
  composite z-score: 0.26
[9]
  composite z-score: -0.0877
[10]
  composite z-score: -0.289
[11]
  composite z-score: 0.571
[12]
  composite z-score: -0.26
[13]
  composite z-score: -0.447
[14]
  z-score: -0.114 (inactive)
[15]
  composite z-score: 0.0529
[16]
  composite z-score: -0.435
[17]
  composite z-score: 0.314
[18]
  composite z-score: 0.224
[19]
  composite z-score: 0.611
[20]
  composite z-score: 1.33

## COC(=O)[C@@H]1CC[C@H](C)[C@@H](c2ccc(C)cc2)N1C(=O)c1ccc(C=NO[C@@H]2O[C@H](COC(C)=O)[C@@H](OC(C)=O)[C@H](OC(C)=O)[C@H]2OC(C)=O)cc1
[1]
  composite z-score: 1.43
[2]
  z-score: 1.26 (inactive)
[3]
  z-score: -0.631 (inactive)
[4]
  z-score: 0.876 (inactive)
[5]
  composite z-score: 0.475
[6]
  z-score: -1.3 (inactive)
[7]
  composite z-score: -0.0873
[8]
  composite z-score: 0.199
[9]
  composite z-score: 0.864
[10]
  composite z-score: 0.129
[11]
  composite z-score: 0.32
[12]
  composite z-score: -0.254
[13]
  composite z-score: -0.393
[14]
  z-score: -1.56 (inactive)
[15]
  composite z-score: 0.666
[16]
  composite z-score: 0.798
[17]
  composite z-score: 0.323
[18]
  composite z-score: 0.92
[19]
  composite z-score: 0.374
[20]
  composite z-score: -0.059

## COc1ccc(O[C@H]2C=C[C@@H](c3ccccc3)O[C@@H]2CON=C(C)CCC(=O)OC[C@H]2O[C@H](c3ccccc3)C=C[C@@H]2Oc2ccc(OC)cc2)cc1
[1]
  composite z-score: -2.44
[2]
  z-score: 0.76 (inactive)
[3]
  z-score: 0.91 (inactive)
[4]
  z-score: 0.525 (inactive)
[5]
  composite z-score: -1.78
[6]
  z-score: -0.0503 (inactive)
[7]
  composite z-score: -0.294
[8]
  composite z-score: -0.769
[9]
  composite z-score: 0.0708
[10]
  composite z-score: -0.267
[11]
  composite z-score: 0.0844
[12]
  composite z-score: -0.252
[13]
  composite z-score: 0.2
[14]
  z-score: 0.114 (inactive)
[15]
  composite z-score: -1.19
[16]
  composite z-score: -1.59
[17]
  composite z-score: -1.63
[18]
  composite z-score: -1.25
[19]
  composite z-score: -0.591
[20]
  composite z-score: 0.95

## COc1ccc(O[C@@H]2[C@H](O)CO[C@H]2C=Cc2ccccc2)cc1
[1]
  composite z-score: 0.619
[2]
  z-score: -2.63 (inactive)
[3]
  z-score: -3.17 (inactive)
[4]
  z-score: -0.856 (inactive)
[5]
  composite z-score: 0.108
[6]
  z-score: 0.473 (inactive)
[7]
  composite z-score: -0.214
[8]
  composite z-score: 0.146
[9]
  composite z-score: -0.167
[10]
  composite z-score: -0.148
[11]
  composite z-score: 0.1
[12]
  composite z-score: -0.274
[13]
  composite z-score: -0.379
[14]
  z-score: -0.878 (inactive)
[15]
  composite z-score: 0.0279
[16]
  composite z-score: -0.0395
[17]
  composite z-score: -0.033
[18]
  composite z-score: -0.267
[19]
  composite z-score: -0.275
[20]
  composite z-score: 0.799

## CC(=O)Nc1ccc([C@@H]2N[C@H](C(=O)O)CC[C@H]2C)cc1
[1]
  composite z-score: 0.0579
[2]
  z-score: 0.216 (inactive)
[3]
  z-score: -0.228 (inactive)
[4]
  z-score: 0.634 (inactive)
[5]
  composite z-score: 0.184
[6]
  z-score: 0.622 (inactive)
[7]
  composite z-score: -0.139
[8]
  composite z-score: 0.399
[9]
  composite z-score: 0.626
[10]
  composite z-score: -0.0493
[11]
  composite z-score: 0.136
[12]
  composite z-score: -0.108
[13]
  composite z-score: -0.401
[14]
  z-score: 0.303 (inactive)
[15]
  composite z-score: 0.32
[16]
  composite z-score: 0.461
[17]
  composite z-score: 0.546
[18]
  composite z-score: 0.409
[19]
  composite z-score: 0.444
[20]
  composite z-score: 0.133

## CCCNC(=O)OC[C@H]1O[C@H](CCON=C(C)CCC(=O)OC[C@H]2O[C@H](c3ccccc3)C=C[C@@H]2Oc2ccc(OC)cc2)C=C[C@@H]1Oc1ccc(OC)cc1
[1]
  composite z-score: -1.37
[2]
  z-score: -1.66 (inactive)
[3]
  z-score: 0.702 (inactive)
[4]
  z-score: -0.59 (inactive)
[5]
  composite z-score: -1.09
[6]
  z-score: 0.0967 (inactive)
[7]
  composite z-score: -0.0982
[8]
  composite z-score: -0.184
[9]
  composite z-score: -0.619
[10]
  composite z-score: -0.042
[11]
  composite z-score: 0.452
[12]
  composite z-score: -0.183
[13]
  composite z-score: -0.207
[14]
  z-score: 0.358 (inactive)
[15]
  composite z-score: -0.445
[16]
  composite z-score: -1.49
[17]
  composite z-score: -0.239
[18]
  composite z-score: -0.31
[19]
  composite z-score: 0.0289
[20]
  composite z-score: 0.844

## CC(C)=NO[C@H](C)c1cn([C@H](CO)Cc2ccccc2)nn1
[1]
  composite z-score: 0.325
[2]
  z-score: -0.43 (inactive)
[3]
  z-score: -0.594 (inactive)
[4]
  z-score: 0.245 (inactive)
[5]
  composite z-score: 1.09
[6]
  z-score: 0.208 (inactive)
[7]
  composite z-score: -0.166
[8]
  composite z-score: -0.0003
[9]
  composite z-score: 0.104
[10]
  composite z-score: -0.0406
[11]
  composite z-score: 0.618
[12]
  composite z-score: -0.309
[13]
  composite z-score: -0.113
[14]
  z-score: 1 (inactive)
[15]
  composite z-score: 0.443
[16]
  composite z-score: -0.122
[17]
  composite z-score: 0.17
[18]
  composite z-score: -0.275
[19]
  composite z-score: 0.291
[20]
  composite z-score: 0.576

## Cc1cc2c(nc1C)CCCN2CC(O)CN1CCCc2nc(C)c(C)cc21
[1]
  composite z-score: 0.692
[2]
  z-score: 0.623 (inactive)
[3]
  z-score: 0.73 (inactive)
[4]
  z-score: -0.238 (inactive)
[5]
  composite z-score: 1.89
[6]
  z-score: -0.605 (inactive)
[7]
  composite z-score: 0.256
[8]
  composite z-score: 0.256
[9]
  composite z-score: 0.625
[10]
  composite z-score: -0.002
[11]
  composite z-score: 0.264
[12]
  composite z-score: 0.125
[13]
  composite z-score: 0.258
[14]
  z-score: -0.153 (inactive)
[15]
  composite z-score: 0.92
[16]
  composite z-score: 0.388
[17]
  composite z-score: 0.36
[18]
  composite z-score: 0.552
[19]
  composite z-score: 0.536
[20]
  composite z-score: 1.17

## CCOC(=O)NN=C1C[C@@H](O)[C@@H](O)[C@@H]2[C@@H]3C(=O)N(c4ccc(F)cc4F)C(=O)[C@@H]3CC[C@@H]12
[1]
  composite z-score: -0.009
[2]
  z-score: 0.517 (inactive)
[3]
  z-score: 0.733 (inactive)
[4]
  z-score: -0.0512 (inactive)
[5]
  composite z-score: 0.0129
[6]
  z-score: 0.783 (inactive)
[7]
  composite z-score: -0.0347
[8]
  composite z-score: 0.139
[9]
  composite z-score: 0.578
[10]
  composite z-score: -0.124
[11]
  composite z-score: 0.468
[12]
  composite z-score: -0.132
[13]
  composite z-score: -0.364
[14]
  z-score: 0.428 (inactive)
[15]
  composite z-score: 0.478
[16]
  composite z-score: 0.364
[17]
  composite z-score: 0.527
[18]
  composite z-score: 0.659
[19]
  composite z-score: 0.462
[20]
  composite z-score: 0.18

From PubChem BioAssay
